The whole screen tested about 360,000 compounds, of which about 4,200 (1.2%) were called active.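 Rule for the calls: active = mean replicate inhibition at least 60% with every replicate also reaching 60%; inconclusive = only one of the two criteria is met; inactive = mean below 60% and not all replicates reaching 60%.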 Many of the other results were omitted from the sample, so actives are more common in it than they were.
Experiment: PAX8 transcriptional activity inhibition in RMG-I – RMG-I cells, luciferase, single concentration, primary screen (AID 652154);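 note: luciferase light reporting Pax8 driven TPO promoter activity; plate controls were median of neutral control wells for no effect and mitoxantrone controls for full effect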
Conditions: RMG-I TPO-luciferase reporter, SteadyGlo, 24 h; at 12.6 µM; active compounds read high

| SMILES | inhibition |
| --- | --- |
| C[C@@H]1CN([C@@H](C)CO)C(=O)c2cc(NC(=O)CCCN(C)C)ccc2O[C@H]1CN(C)Cc1ccccc1 | -7.53% (inactive) |
| COc1ccccc1-c1ccc([C@H]2[C@H](CO)N(C(=O)C3CC3)C23CN(C(C)=O)C3)cc1 | 1.61% (inactive) |
| O=C(Nc1cccc([N+](=O)[O-])c1)N1CCc2ccccc2C1 | -115% (inactive) |
| CCC(=O)Nc1ccc(Nc2nc(Cl)nc(Nc3ccc(NC(=O)CC)cc3)n2)cc1 | 1.45% (inactive) |
| COc1ccc2[nH]c(C(=O)Nc3ccccc3Cl)cc2c1 | -22.1% (inactive) |
| C[C@@H]1CCCCO[C@@H](CN(C)C(=O)NC2CCCCC2)[C@H](C)CN([C@@H](C)CO)C(=O)c2cc(NC(=O)Nc3ccc(F)cc3)ccc2O1 | 17.7% (inactive) |
| O=C(Nc1cccc(NC(=O)c2ccccc2[N+](=O)[O-])c1)c1ccccc1Cl | -26.3% (inactive) |
| O=C(c1ccc(F)cc1)N1CC(=O)N2[C@H](C1)[C@@H](c1ccc(C#CC3CC3)cc1)[C@@H]2CO | 27.2% (inactive) |
| COc1cc2c(cc1OC)CN(C(=O)c1ccc(S(=O)(=O)N3CCCCCC3)cc1)CC2 | 11.3% (inactive) |
| CS(=O)(=O)Nc1cccc(-c2cn3ccccc3n2)c1 | -44.1% (inactive) |
| O=C(CCS(=O)(=O)c1ccccc1)Nc1nc2c(s1)CCCC2 | 51.3% (inactive) |
| O=C(Cc1ccccc1)N1C[C@@H]2[C@H](c3ccccc31)[C@@H](CO)N2C(=O)C1CC1 | 6.8% (inactive) |
| Cc1ccc(/C=N/NC(=O)COc2ccccc2-c2ccccc2)cc1 | 87.7% (active) |
| COc1cccc(S(=O)(=O)N2CCCCN3[C@H](C2)[C@H](c2ccc(C#CC(C)C)cc2)[C@@H]3CO)c1 | 69.8% (active) |
| CC(=O)N(C)C[C@@H]1Oc2ncc(C#Cc3ccc(F)cc3)cc2C(=O)N([C@H](C)CO)C[C@@H]1C | -8.23% (inactive) |
| Cc1ccc(S(=O)(=O)Nc2ccc3c(c2)C(=O)N([C@@H](C)CO)C[C@@H](C)[C@H](CN(C)Cc2ccc(C(F)(F)F)cc2)O3)cc1 | 10.1% (inactive) |
| COc1ccccc1NC(=O)N1CC(=O)N2[C@@H](CO)[C@H](c3ccc(C#CC4CC4)cc3)[C@@H]2C1 | -15.3% (inactive) |
| CN(C)C(=O)c1ccc(-c2ccc(C3[C@@H]4CN(C(=O)Nc5ccccc5)C[C@H]3N4)cc2)cc1 (stereo not given in full) | 5.13% (inactive) |
| CCCCn1c(O)c(N=NC(=O)Cn2c(C(F)(F)F)nc3ccccc32)c2ccccc21 | 125% (active) |
| CO[C@H]1CN(C)C(=O)c2ccc(NC(=O)CC(F)(F)F)cc2OC[C@@H](C)N(C(=O)c2ccccc2F)C[C@@H]1C | -20.3% (inactive) |
| C[C@H](CO)N1C[C@H](C)[C@@H](CN(C)C(=O)Nc2ccc3c(c2)OCO3)OCCCC[C@H](C)Oc2ccc(NC(=O)Nc3ccc4c(c3)OCO4)cc2C1=O | 12% (inactive) |

| SMILES | inhibition |
| --- | --- |
| Cc1cc(OC(=O)NCCc2ccc(F)cc2)ccc1F | -1.24% (inactive) |
| C[C@@H]1CN([C@@H](C)CO)C(=O)c2cc(NC(=O)Nc3ccc(C(F)(F)F)cc3)ccc2O[C@@H](C)CCCCO[C@H]1CN(C)C(=O)c1ccccc1 | 84.4% (active) |
| CO[C@@H]1CC[C@H]2CCOc3c(C#N)cccc3C(=O)N(C)C[C@@H](OC)[C@H](C)C(=O)N(C)C[C@@H]1O2 | -5.56% (inactive) |
| O=C(C[C@H]1CC[C@@H]2[C@H](COC[C@@H](O)CN2Cc2cc(F)cc(F)c2)O1)NC1CCC1 | 4.75% (inactive) |
| CC(C)C#Cc1ccc2c(c1)O[C@@H](CN(C)C(=O)Nc1ccccc1)[C@H](C)CN([C@H](C)CO)S2(=O)=O | 15.8% (inactive) |
| N#Cc1c(NC(=O)CCCl)sc2c1CCCCC2 | 60.9% (active) |
| CC(C)NC(=O)Nc1ccc2c(c1)C(=O)N([C@H](C)CO)C[C@H](C)[C@H](CN(C)Cc1ccc(C(=O)O)cc1)OCCCC[C@@H](C)O2 | 2.34% (inactive) |
| CN(C)CC#Cc1ccc([C@@H]2[C@H](CO)N3C(=O)CN(C(=O)Cc4cccnc4)C[C@@H]23)cc1 | 17.8% (inactive) |
| C[C@@H]1CN([C@@H](C)CO)C(=O)c2cc(NC(=O)CCN3CCOCC3)ccc2O[C@H]1CN(C)C(=O)NC1CCCCC1 | -13.4% (inactive) |
| Cc1ccc(S(=O)(=O)Nc2ccc3c(c2)C(=O)N([C@@H](C)CO)C[C@@H](C)[C@H](CN(C)CC2CC2)O3)cc1 | -3.68% (inactive) |
| CC(=O)N1[C@H](CO)[C@H](c2ccc(-c3ccccc3)cc2)[C@H]1CNC(=O)C1CC1 | -4.5% (inactive) |
| Cc1ccc(S(=O)(=O)N(C)C[C@@H]2Oc3cc(C4=CCCC4)ccc3S(=O)(=O)N([C@@H](C)CO)C[C@@H]2C)cc1 | 36.4% (inactive) |
| COc1ccc(S(=O)(=O)N(C)C[C@H]2Oc3c(NC(=O)C4CCOCC4)cccc3C(=O)N([C@@H](C)CO)C[C@@H]2C)cc1 | -8.86% (inactive) |
| C[C@H](CO)N1C[C@H](C)[C@@H](CN(C)CC2CCCCC2)Oc2ccc(NC(=O)Cn3cnnn3)cc2CC1=O | -19.1% (inactive) |
| COCCNC(=O)C[C@H]1CC[C@H](NS(=O)(=O)c2ccc(C)cc2)[C@@H](CO)O1 | -3.36% (inactive) |
| O=C(CCCO)N/N=C/c1cc(Br)ccc1O | 65% (active) |
| C[C@H](O)C#Cc1ccc2c(c1)O[C@H](CN(C)Cc1cncnc1)[C@H](C)CN([C@@H](C)CO)S2(=O)=O | 19.4% (inactive) |
| C[C@H](CO)N1C[C@H](C)[C@@H](CN(C)Cc2ccc3c(c2)OCO3)OCCCC[C@H](C)Oc2ccc(NC(=O)Nc3ccc(C(F)(F)F)cc3)cc2C1=O | 36.6% (inactive) |
| COc1ccccc1C#Cc1ccc2c(c1)O[C@H](CN(C)Cc1cccnc1)[C@@H](C)CN([C@H](C)CO)S2(=O)=O | 70% (active) |
| COc1ccccc1C#Cc1ccc2c(c1)O[C@@H](CN(C)Cc1cncnc1)[C@H](C)CN([C@@H](C)CO)S2(=O)=O | 74.3% (active) |
| O=C(C1CCCC1)N1CC(=O)N2[C@H](CO)[C@H](c3ccc(Br)cc3)[C@H]2C1 | -9.22% (inactive) |

| SMILES | inhibition |
| --- | --- |
| O=C(C[C@@H]1C[C@@H]2c3cc(NS(=O)(=O)c4ccccc4)ccc3O[C@@H]2[C@@H](CO)O1)NC1CCCCC1 | 15.4% (inactive) |
| CCCC#Cc1cnc2c(c1)C(=O)N([C@@H](C)CO)C[C@@H](C)[C@@H](CN(C)C(=O)c1ccccc1)O2 | 8.32% (inactive) |
| C[C@H](CO)N1C[C@H](C)[C@H](CN(C)C)Oc2c(NS(=O)(=O)c3ccc(Cl)cc3)cccc2C1=O | -6.01% (inactive) |
| CCCNC(=O)Nc1ccc2c(c1)C(=O)N(C)C[C@@H](OC)[C@H](C)CN(C(=O)C1CCCCC1)[C@H](C)CO2 | 12.3% (inactive) |
| CCCC(O)(CCC)C(=O)NN(C(=O)CCl)c1cccc(C)c1 | 76.1% (active) |
| CCCNC(=O)Nc1ccc2c(c1)C(=O)N(C)[C@H]1CC[C@H](CC(=O)NC3CCC3)O[C@H]1CO2 | -6.66% (inactive) |
| O=C(Nc1c(Cl)c(C2CC2)nn1-c1ccccc1)C(Cl)(Cl)Cl | 12.8% (inactive) |
| OC[C@@H]1[C@@H](c2ccc(-c3ccccc3F)cc2)[C@@H]2CN(Cc3cncnc3)CCCCN12 | 4.63% (inactive) |
| C[C@@H]1CCCCO[C@@H](CN(C)Cc2ccncc2)[C@@H](C)CN([C@@H](C)CO)C(=O)c2cc(NC(=O)Nc3ccc(F)cc3)ccc2O1 | -6.16% (inactive) |
| COc1ccc(-c2ccc(C3[C@@H]4CN(S(=O)(=O)c5cn(C)cn5)C[C@H]3N4)cc2)cc1 (stereo not given in full) | -15.4% (inactive) |
| C[C@@H]1CN([C@@H](C)CO)S(=O)(=O)c2ccc(C#CCN(C)C)cc2O[C@@H]1CN(C)S(=O)(=O)c1cccc(F)c1 | -15.8% (inactive) |
| C[C@@H]1CN([C@@H](C)CO)S(=O)(=O)c2ccc(C#Cc3ccccc3F)cc2O[C@H]1CN(C)C(=O)c1ccc2c(c1)OCO2 | 101% (active) |
| CO[C@@H]1CC[C@H]2CCN(C)C(=O)C[C@@H](c3ccccc3)CN(C)C(=O)c3cc(C#N)ccc3OC[C@@H]1O2 | 5.74% (inactive) |
| Cc1nc2c(c(C)nn2-c2ccccc2)c(C)c1C | 12.6% (inactive) |
| Oc1ccc2ccccc2c1N=Nc1nccs1 | 90.5% (active) |
| CO[C@@H]1CN(C)C(=O)c2ccc(NC(=O)C3CCC3)cc2OC[C@H](C)N(C(=O)CN(C)C)C[C@H]1C | -10.4% (inactive) |
| Cc1ccc(-c2csc(NC3OC(=O)c4ccccc43)n2)cc1 (stereo not given) | 92.3% (active) |
| O=C(c1cccc(F)c1)N1CCCCN2[C@H](CO)[C@@H](c3ccc(-c4cncnc4)cc3)[C@H]2C1 | -27.3% (inactive) |
| COc1ccc(OC)c(C2C3=C(N=c4s/c(=C\c5cccc(O)c5)c(=O)n42)c2ccccc2CC3)c1 (stereo not given) | 64.2% (active) |

— PubChem BioAssay AID652154 (Broad Institute, 2013)
